# Source: PubChem BioAssay AID2314 (National Center for Advancing Translational Sciences (NCATS), 2010)
# “And” between values parts separate entries of the source, which are not always exact repeats. Equal entries are not always repeated. The whole screen tested about 300,000 compounds, of which about 37,000 (12%) were called active. Shown is part of a subset that was picked to be rich in actives. Values without a mark were called inactive. No stated cut-off is given here; in the data, active means max response mostly above about 13% (no sharp cut-off); inactive means mostly below about 14%.
# Assay: Cycloheximide Counterscreen for Small Molecule Inhibitors of Shiga Toxin; further: read at 38.3 µM for the half of the compounds with a filed dose; 0% is about no effect
# Settings: cell reporter, cycloheximide protein synthesis inhibition counterscreen; stronger effect = higher value
row,Structure (SMILES),max response
1,CC(=O)N1C(=O)C2(Nc3ccccc3N2)c2ccccc21,-2.2%
2,COc1ccc(-c2noc(CN(C)S(=O)(=O)c3ccc(C)cc3)n2)cc1,-2.54%
3,CCCc1ccc(-c2csc(NC(=O)Cc3cccs3)n2)cc1,22.9% (active)
4,O=C1Cc2ccccc2Sc2ccc(Cl)cc21,7.71%
5,O=C(NC(=O)c1cc(OCC(F)(F)F)ccc1OCC(F)(F)F)Nc1ccccc1,8.68% (active)
6,Oc1ccc(CN2CCN(c3ncccn3)CC2)cc1,-3.1%
7,CCOc1ccc(C(O)Cc2nc3ccccc3n2C)cc1 (configuration not stated),22.1% (active)
8,CCN(Cc1ccncc1)C(=O)CCc1ccccc1,-2.09%
9,COc1ccc(/C=C2/C(=O)N(c3ccccc3)N=C2C)c(OC)c1,-1.9%
10,O=C(CC(c1ccccc1)c1ccccc1)NCC(O)c1ccc([N+](=O)[O-])cc1 (configuration not stated),-4.98%
11,O=C(Cc1ccccc1)NC(=S)Nc1ccc(N2CCCCC2)cc1,20.2%
12,COc1ccc(C(=O)NNS(=O)(=O)c2ccc(C)cc2)cc1,-1.39%
13,Cc1ccc2[nH]c(=O)c(CN(C)S(=O)(=O)c3cccc4nonc34)cc2c1,-10.5%
14,CCCC(=O)N1c2ccc(-c3csc(N)n3)cc2CC1C (configuration not stated),82.4% (active)
15,COc1ccc(C)cc1NC(=O)CSc1nc(SC)ns1,10.3%
16,O=C(Nc1ccncc1)c1c(F)cccc1F,14.2%
17,Cc1ccccc1-n1c(SCC(=O)Nc2cccc3ccccc23)nc(O)cc1=O,-2.55%
18,COCn1c(C(O)c2ccccc2)cc2ccccc21 (configuration not stated),5.67%
19,O=C(Nc1ccc2c(c1)OCCO2)C1CCCN(c2ncccn2)C1 (configuration not stated),22% (active)
20,CSc1nsc(SCC(=O)Nc2cc(C(=O)O)ccc2C)n1,1.8%
21,CCC1C(=O)c2ccccc2N(C)C1=O (configuration not stated),-0.886%
22,COc1ccc(CNC(=O)C(C)n2nc(C)c3c(C)n(-c4ccccc4)nc3c2=O)c(OC)c1 (configuration not stated),-7.8%
23,CCC(NC(=O)C1CCCC1)c1ccc(C)cc1 (configuration not stated),-1.61%

row,Structure (SMILES),max response
1,COc1ccc(C(C)NC(=O)C23CC4CC(CC(C4)C2)C3)cc1 (configuration not stated),-0.477%
2,O=C(Cn1nc([N+](=O)[O-])nc1Br)NC1CCCCC1,-4.71%
3,CCCc1cc(=O)oc2c(C)c(OCC(=O)N3CCC(C(=O)O)CC3)ccc12,-2.94%
4,CCNC(=S)N(CCN(CC)CC)Cc1cc2cc3c(cc2[nH]c1=O)OCCO3,-0.726%
5,C=CCNc1cnn(-c2ccc(C)cc2)c(=O)c1Cl,66.7% (active)
6,COc1ccc(S(=O)(=O)N2CCN(C(=O)N(C)C)C2C)cc1 (configuration not stated),-6.24%
7,COc1cccc(NC(=O)CN(C)CC(=O)Nc2ccc3c(c2)CCC3)c1,4.53%
8,COC(=O)C(CC(C)C)NS(=O)(=O)c1cc(Br)ccc1Br (configuration not stated),-8.13%
9,O=c1[nH]c(CN2CCOCC2)nc2scc(-c3ccccc3)c12,9.91%
10,Cc1noc(C)c1CCC(=O)O,-2.43%
11,Cc1[nH]c2ccccc2c1C(=O)CSCC(=O)O,-0.861%
12,CCOc1ccc(C(C)=O)cc1CSc1nnc(-c2ccncc2)n1CCOC,-6.17%
13,Cc1cc(OC(=O)c2c(Cl)cccc2Cl)nc(C)n1,-0.567%
14,O=C(NC1CCCCCCC1)c1cccs1,34% (active)
15,Cc1ccc(Cn2c(=N)c(S(=O)(=O)c3ccc(C)cc3)cc3c(=O)n4ccccc4nc32)cc1,-2.4%
16,CCOc1ccc(C(O)Cn2c(=N)n(CCN3CCCCC3)c3ccccc32)cc1 (configuration not stated),-4.27%
17,C=CCOc1cccc(CNCc2cccnc2)c1,1.07%
18,CCOc1ccc(NC(=O)N(CCC(C)C)C(C)c2ccco2)cc1 (configuration not stated),8.57%
19,NC(=O)COc1ccccc1C(=O)NC12CC3CC(CC(C3)C1)C2,0.476%
20,Cc1ccccc1OCC(=O)Nc1nnc(S(=O)(=O)N2CCCC2)s1,1.8%
21,Cc1ccccc1-c1nc(CS(=O)(=O)CC(=O)N2CCc3ccccc3C2)c(C)o1,0.61%
22,CC(=O)N/N=C/c1cc2c(cc1[N+](=O)[O-])OCO2,-3%
23,O=C1CCC([N+](=O)[O-])C(c2ccccc2Br)N1 (configuration not stated),-3.57%

row,Structure (SMILES),max response
1,O=C(Cc1ccc(Cl)cc1)NC(=S)Nc1ccccc1O,0.61%
2,CC(=O)N1c2ccc(S(=O)(=O)N3CCC(C(=O)NCc4ccc(F)cc4)CC3)cc2CC1C (configuration not stated),-3.6%
3,CCSc1nc(C)c(CCOc2cccc(C)c2)c(=O)[nH]1,1.14%
4,CCC(CC)c1nnc(NC(=O)/C=C/c2ccco2)s1,17.5%
5,CCOC(=O)c1ccc2[nH]c3c(c2c1)CCCC3NC=O (configuration not stated),13.2% (active)
6,Cc1ccc(SCC(=O)c2sc(-c3ccccc3)nc2C)cc1,-0.538%
7,O=C(Nc1cccnc1Cl)c1cc(-c2ccccc2O)on1,17%
8,CC(C)C[C@@H](COc1ccccc1)N1CCN(CC(C)C)CCC1=O,12.1%
9,COc1ccc(CN2CCCC(N3CCc4ccccc4C3)C2)c(O)c1 (configuration not stated),-0.856%
10,CC(C)Cc1nnc(NC(=O)CN2C(=O)NC3(CCCCC3)C2=O)s1,-1.99%
11,CN(C)S(=O)(=O)c1cccc(NC(=O)Cc2ccsc2)c1,-3.01%
12,Cc1cccc(/C(N)=N/OC(=O)c2ccccc2Cl)c1,37% (active)
13,S=C(NCCc1ccccc1)NCc1ccccc1Cl,2.05%
14,CCc1cc(C(c2ccccc2OC)N2CCOCC2)c(NC(=O)c2ccccc2)s1 (configuration not stated),12.9%
15,Cc1cc(NC(=O)CCC(=O)N(Cc2ccccc2)C(C(=O)NC2CCCC2)c2ccc(C)o2)no1 (configuration not stated),-2.01%
16,CCN1C(=S)N[C@@H](CCc2ccccc2)[C@H](C(=O)OC)[C@H]1C,-1.59% and -1.62%
17,CCC(C)c1ccccc1NC(=O)CN(C)CC(=O)Nc1ccccc1SC (configuration not stated),-13.3%
18,N#Cc1c(N2CCCCC2)nc(N)c2c(N)nc(SCC(=O)O)cc12,-0.559%
19,Cc1noc(C)c1C(=O)NCCc1ccc(S(N)(=O)=O)cc1,-1.04%
20,COc1cc(OC)cc(C(=O)NCC(=O)OCc2csc(-c3ccccc3)n2)c1,20.1% (active)
21,Nc1nc(SCC(=O)Nc2ccc(Cl)cc2C(F)(F)F)n[nH]1,-3.77%
22,CC(=O)c1ccc(N2CCN(CC(=O)Nc3ccccc3N3CCOCC3)CC2)cc1,-0.941%
23,CC(C)Oc1c(Br)cc(Br)cc1/C=N/NC(N)=S,-0.405%

row,Structure (SMILES),max response
1,CC(=O)Nc1ccc(NC(=O)CSc2nnnn2-c2ccccc2F)cc1,9.54%
2,CC1CN(C(=S)Nc2cccc(F)c2)CC(C)O1 (configuration not stated),-2.61%
3,Cc1nc(N2CCCCC2)sc1C=O,-2.42%
4,Cn1sc(NC(=O)c2ccccc2)nc1=O,9.66%
5,Cc1cc(C)c[n+](-c2nc3ccccc3nc2[N-]S(=O)(=O)c2cccs2)c1,-0.756%
6,CCC(=O)Nc1ccc(S(=O)(=O)Nc2c(NC)c3ccccc3oc2=O)cc1,11%
7,COc1ccc(-c2oc3ncnc(NCCCO)c3c2-c2ccc(OC)cc2)cc1,-2.49%
8,Cn1c(SCc2nc3ccccc3s2)nnc1-c1ccc2c(c1)OCO2,39.5% (active)
9,O=C(C1CCC(=O)N(C2CC2)C1)N1CCN(c2ccc(Cl)cc2)CC1 (configuration not stated),-2.23%
10,CCOC(=O)c1cc2cc3ccccc3cc2oc1=O,21.6% (active)
11,CCc1cc(C(N)=O)c(NC(=O)c2ccc(OC)cc2)s1,19.3% (active)
12,COc1ccc2c(CC(=O)N3CCc4cc(OC)c(OC)cc4C3)coc2c1,-5.51%
13,Cc1ccc(N(C)C(=O)Oc2cccc3ccc(C)nc23)cc1,-4.01%
14,COC(=O)c1cccc(N2C(=O)C3C4C=CC(CC4)C3C2=O)c1 (configuration not stated),-3.45%
15,CC1CCC(NC(=O)C2c3ccccc3C(=O)N2Cc2ccc3c(c2)OCO3)CC1 (configuration not stated),-1.18%
16,COC(=O)CSc1nc2c(c(C3CC=CCC3)c1C#N)CCC2 (configuration not stated),-1.01%
17,Cc1c(C)c2ccc(OCC(=O)N3CCN(c4cccc(Cl)c4)CC3)cc2oc1=O,-3.72%
18,CC(=O)Nc1ccc(S(=O)(=O)Nc2nccc(/C=C/c3ccccc3F)n2)cc1,-1.75%
19,Cn1nnc(NC(=O)CSc2ncn[nH]2)n1,-1.09%
20,O=S(=O)(NC1CC1)c1ccc(F)c(F)c1,-2.05%
21,Cc1cc(NC(=O)CSc2nc(C(C)C)nc3sc4c(c23)CCC(C)C4)no1 (configuration not stated),-1.25%
22,O=C(NCc1ccc2c(c1)OCO2)c1ccc(Cl)s1,17.6% (active)
23,Cc1occc1C(=O)NNC(=S)NCC(C)C,-3.12%
